In PubChem BioAssay (NCI):
Where “and” joins values, the source holds several entries; their conditions need not be identical. Equal values may be shown once. This is part of a sample that, as a whole, favours compounds with a hit. Of some 83,000 tested, about 20% had one in any assay.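 Growth was measured after 48 h exposure to one concentration of compound in 96-well plates. Values under 10 count as active.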 Calls of active or inactive are those of the source.

The molecules below were run on NCI-H23 lung (assay: NCI-60 one-dose screen, 48 h (100 = growth as untreated, 0 = no growth, -100 = all killed)). Conditions: 10 µM unless noted.
For `COc1ccccc1/C=N\N=C(N/N=C/c1ccccc1OC)N/N=C/c1ccccc1OC`, the growth was 58% (inactive) and 27.5% (inactive).
In the case of `CN(C)c1ccc(C(Cc2ccc3ccccc3n2)Cc2ccc3ccccc3n2)cc1`, the growth is reported as 38.6% (inactive) and 65.5% (inactive).
`O=[N+]([O-])c1ccc(N/N=C\c2cc(Br)ccc2O)nc1` was tested, and the growth was 20.7% (inactive) and 14.2% (inactive).
`COc1ccc(NC(=S)Nc2ccccn2)cc1` was tested, and the growth was 96% (inactive).
For `CCCCCCCCCCCCCCCCOc1ccc(C)cc1`, the growth was 98.2% (inactive).
`COc1cc(C(=O)N/N=C/c2ccc(N(C)C)cc2)cc(OC)c1OC` was tested, and the growth was 19.4% (inactive).
For `CC1(c2ccc3ccccc3c2)CCC(=O)O1` (centres undefined), the growth was 95% (inactive).
With `CCCCOc1cc(C(=O)NCCN(CC)CC)c2ccccc2n1` the growth was 88.7% (inactive) and 106% (inactive).

The molecules below were run on NCI-H226 lung in the same assay as above. Conditions: 10 µM.
For `CNC(=O)c1cc(Oc2ccc(CC(=O)Nc3cc(C(C)(C)C)nn3C)cc2)ccn1`, the growth was 61.6% (inactive).
`CC#C[C@]1(O)CC[C@H]2[C@@H]3CCC4=CC(=O)CCC4=C3[C@@H](c3ccc4c(c3)OCO4)C[C@@]21C` was tested, and the growth was 85.2% (inactive).
With `CCc1ccccc1-n1c(N)c(C#N)c(-c2ccc(OC)c(OC)c2)c(C#N)c1=O` the growth was 109% (inactive).

Same assay, conditions: 10 µM unless noted
With `Cc1cc(O)c(C(C)C)cc1N` the growth was 108% (inactive) and 93.1% (inactive).
In the case of `O=C(c1ccc(Cl)cc1)C(NCCO)c1ccc(Cl)cc1` (centres undefined), the growth is reported as 93.2% (inactive) and 106% (inactive).
With `O=C(O)CN(CCN(CC(=O)O)CC(=O)O)CCN(CC(=O)O)CC(=O)O` the growth was 15.7% (inactive) and 98.6% (inactive) and 90.3% (inactive).
With `O=S1(=O)CC(Br)C(Br)C1` (centres undefined) the growth was 40.7% (inactive) and 113% (inactive).
`Cc1ccc(S(=O)(=O)Nc2ccc3cc([N+](=O)[O-])ccc3c2[N+](=O)[O-])cc1` was tested, and the growth was 67.6% (inactive) and 95.5% (inactive).
In the case of `O=C(O)CSCc1nc2ccccc2[nH]1`, the growth is reported as 106% (inactive).
For `CCc1c(CC(=O)O)c2cc(C)ccc2n1Cc1ccc(Cl)cc1`, the growth was 94.9% (inactive) and 97.8% (inactive).
`COc1cc(/C=N/Nc2nc3c([nH]2)c(=O)n(C)c(=O)n3C)ccc1O` was tested, and the growth was 103% (inactive) and 113% (inactive).
For `O=C1C2=C(C(=O)c3ccccc31)C(O)(S(=O)(=O)O)C(O)(S(=O)(=O)O)C1N=CC=CC21` (centres undefined), the growth was 57% (inactive) and 68.1% (inactive).
`COc1c(/C(C)=N/N=c2sc(C(C)=O)nn2-c2ccc(Cl)cc2)c(Oc2ccccc2)c(OC)c2occc12` was tested, and the growth was 98.9% (inactive) and 97.4% (inactive).
`O=[N+]([O-])c1ccccc1N(S(=O)(=O)c1ccccc1)S(=O)(=O)c1ccccc1` was tested, and the growth was 113% (inactive) and 91.2% (inactive).
With `CCOc1ccc2c(S(=O)(=O)O)cccc2c1[N+](=O)[O-]` the growth was 97.1% (inactive) and 94% (inactive).
In the case of `CC1=C(/C=C/C(C)=C/C=C/C(C)=C/C(=O)O)C(C)(C)CCC1`, the growth is reported as 93% (inactive) and 92.1% (inactive) and 88.2% (inactive).
In the case of `CCN(CC)C(=O)c1cccnc1`, the growth is reported as 110% (inactive).
For `COc1ccc(S(=O)(=O)N2CCOCC2)cc1NC(=O)c1[nH]c(C)c2c1CCCCC2=O`, the growth was 104% (inactive) and 62% (inactive).
In the case of `CCC(=O)C(CC)c1cccc(OC)c1` (centres undefined), the growth is reported as 102% (inactive).
For `Cn1cc(-c2cc3c(Nc4ccc(CC(=O)Nc5cc(C(C)(C)C)on5)cc4)ncnc3[nH]2)cn1`, the growth was -2.21% (active) and -21.5% (active).
With `C[N+](C)(C)CN1C(=O)c2ccccc2C1=O` the growth was 112% (inactive).
For `O=[N+]([O-])c1ccc2nc3c4ccccc4c4ccccc4c3nc2c1`, the growth was 41.5% (inactive).
`COc1ccccc1/C=N\N=C(N/N=C/c1ccccc1OC)N/N=C/c1ccccc1OC` was tested, and the growth was 85.7% (inactive) and 46.5% (inactive).
In the case of `CN(C)c1ccc(C(Cc2ccc3ccccc3n2)Cc2ccc3ccccc3n2)cc1`, the growth is reported as 61.4% (inactive) and 71.9% (inactive).
For `CO/N=C/C=C\C(=O)N/C=C/C[C@H]1/C=C/[C@H](O)/C=C\C=C\c2cccc(O)c2C(=O)O1`, the growth was -81.9% (active) and -73.8% (active).
In the case of `CCN(CC)CCCC(C)Nc1cnc(C(=O)Nc2cc(F)cc3cccnc23)cn1` (centres undefined), the growth is reported as 85.1% (inactive) and 49.5% (inactive).
